High-throughput results as filed in PubChem BioAssay.
ELG1 genotox: qHTS screen for small molecules that induce genotoxicity in human embryonic kidney (HEK293T) cells expressing luciferase-tagged ELG1; Potency, µM (doses to about 46 µM), for the others: at the top dose activity change, positive = activation, most hits filed as activators; 1.3% of 330,000 active; HEK293T ELG1-luciferase reporter, luminescence, 16 h; AID 504466, 2011; further: % of control where 0% means no effect; nearly all actives have a fitted effect of over 60% in size
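Genotoxicity was scored as increased ELG1-luciferase reporter signal, measured by ONE-Glo luminescence (30 min, room temperature). Compound or vehicle exposure of the HEK293T reporter cells lasted 16 hr at 37°C.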
FLuc counter: qHTS profiling assay for firefly luciferase inhibitor/activator using purifed enzyme and Km concentrations of substrates (counterscreen for miR-21 project); Luciferin 4-monooxygenase (Photinus pyralis), P08659; purified FLuc, Km substrates, luminescence inhibition; Potency, µM (top dose mostly 57.5 µM), without a hit: at the top dose activity change, negative = inhibition, hits mostly inhibitors; 6.9% of 360,000 active; AID 588342, 2011;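 further: plate controls were vehicle for no effect and reference inhibitor for full effect; nearly all actives have a fitted effect of over 55% in size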
Target sequence (P08659 whole entry, looked up): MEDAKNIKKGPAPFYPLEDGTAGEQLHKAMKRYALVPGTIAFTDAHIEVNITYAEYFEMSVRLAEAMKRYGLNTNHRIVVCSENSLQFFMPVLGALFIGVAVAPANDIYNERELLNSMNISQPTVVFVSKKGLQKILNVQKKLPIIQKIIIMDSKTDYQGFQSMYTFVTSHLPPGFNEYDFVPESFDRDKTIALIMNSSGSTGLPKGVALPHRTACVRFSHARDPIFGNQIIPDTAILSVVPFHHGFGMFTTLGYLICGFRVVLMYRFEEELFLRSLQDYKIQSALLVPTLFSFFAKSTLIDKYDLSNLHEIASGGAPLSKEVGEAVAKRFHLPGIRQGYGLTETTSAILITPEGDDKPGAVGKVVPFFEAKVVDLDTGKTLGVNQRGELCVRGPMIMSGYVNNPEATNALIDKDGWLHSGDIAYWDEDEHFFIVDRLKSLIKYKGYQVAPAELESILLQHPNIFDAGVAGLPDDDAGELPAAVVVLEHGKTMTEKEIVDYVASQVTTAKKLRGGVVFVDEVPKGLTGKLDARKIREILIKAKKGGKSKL
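Purified P. pyralis luciferase (10nM final) with 10uM D-luciferin and 10uM ATP (Km levels) in 50mM Tris acetate pH 7.5, 10mM Mg acetate, 0.01% Tween-20, 0.05% BSA; qHTS 6-point titration, ~60 µM downward; luminescence read.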
NPC1 prom act: qHTS Assay for NPC1 Promoter Activators; 2.4% of 320,000 active; Potency, µM (top dose mostly 9.22 µM), without a hit: at the highest dose activation, usual class: activators; Huh7 NPC1 promoter luciferase reporter, 24 h; further: % of control where 0% means no effect; nearly all actives have a fitted effect of over 60% in size
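Luminescence from an NPC1 promoter-driven luciferase reporter in stably transfected Huh7 cells was measured after 24 h compound treatment at 37 °C, followed by 10 min ambient incubation with luciferase detection reagent.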
Rab9 promoter act: qHTS Assay for Rab9 Promoter Activators; Potency, µM (doses to about 9.22 µM), without a hit: top-dose activation, negative = inhibition, actives largely listed as activators; 2.8% of 320,000 active; AID 485297, 2010; Huh7 Rab9 promoter-luciferase reporter, luminescence, 24 h; further: % of control where 0% means no effect; nearly all actives have a fitted effect of over 60% in size
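Luciferase signal after 10 min detection reagent at ambient indicates Rab9 promoter upregulation; stably transfected Huh7 cells were treated 24 h with compound in DMSO at 37 °C, 5% CO2.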
SMN2 splice enh: qHTS Assay for Enhancers of SMN2 Splice Variant Expression; HEK293 SMN2-luciferase splicing reporter, luminescence, 30-36 h; Potency, µM (titrated, usually from 46.1 µM), for inactives: at the top dose activity change, positive = activation, usual class: activators; 2.8% of 210,000 active; further: % of control where 0% means no effect; nearly all actives have a fitted effect of over 55% in size
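HEK293 cells carry an SMN2 […]–luciferase reporter in which exon 7 inclusion puts luciferase in frame. Cells were plated 10-12 h before compound addition, then incubated 30-36 h at 37C. ONE-Glo luminescence was read; sodium butyrate at 4.5 mM final served as control.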
ELG1 DNA repair: qHTS screen for small molecules that inhibit ELG1-dependent DNA repair in human embryonic kidney (HEK293T) cells expressing luciferase-tagged ELG1 | HEK293T ELG1-luciferase reporter, luminescence, 16 h; DNA damage induced by 5-fluorouridine | AID 504467, 2011 | Potency, µM (doses to about 46.1 µM), for the others: top-dose activity change, negative = inhibition, most hits filed as inhibitors | 2.3% of 330,000 active; further: on the % scale 0 is the no-effect control and ±100 the full control effect; nearly all actives have a fitted effect of over 55% in size
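Overnight (16 hr) co-exposure of 2,000 cells/well to 5-fluorouridine and compound at 37 °C preceded detection. Luciferase was quantified via ONE-Glo luminescence; loss of signal denotes inhibition.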
An asterisk follows results filed as active; ? = inconclusive; · = no result given; [ ] = dose if it differs, or a comment. An excerpt weighted towards active compounds, which were near 9.2% of everything screened. The call rests on the fitted dose curve; in most records, active means well fitted curve in the direction sought with a large enough effect; inconclusive means small, poorly fitted or top-dose-only effect, or another doubt; inactive means no such curve, though single readings can be large; an effect the other way counts as inactive or inconclusive. Potency means the concentration at half of the fitted maximal effect.

SMILES | ELG1 genotox | FLuc counter | NPC1 prom act | Rab9 promoter act | SMN2 splice enh | ELG1 DNA repair
COc1ccccc1N1CCN(CC(O)c2ccc3cc[nH]c3c2)CC1 (stereo not drawn) | -16% | 0% | -3% | -6% | 2% | -5%
COc1ccc(NC(=O)CC2C(=O)N(c3ccccc3)C(=O)N2CCc2sccc2C)cc1 (stereo not drawn) | · | -15% | · | · | 14% | ·
Cc1ccccc1/C=C/c1nc2ccccc2c(=O)[nH]1 | 10µM* | 2.1µM* | ? | 1.4µM* | · | ?
O=C(CSc1nnnn1C1CCCCC1)Nc1cccc(NC(=O)c2ccco2)c1 | -3% | 17µM* | -1% | -9% | -1% | ?
CCCCN1CCC(n2c(=O)[nH]c3ccccc32)CC1 | · | · | 0%[46.1 µM] | -6%[46.1 µM] | ? | ·
COc1ccc2c(c1)[nH]c1c(=O)n(Cc3ccco3)cnc12 | 18µM* | -14% | ? | ? | ? | ?
CC(=O)Nc1cccc(NC(=O)c2ccc3[nH]c(C)c(C)c3c2)c1 | 8% | 11µM* | 1% | 27% | · | ?
C=CCN(CC(=O)Nc1cccnc1)S(=O)(=O)c1ccc(Cl)cc1 | 3% | · | · | · | · | -4%
Cc1ccc(SCC(=O)c2ccc(CC(=O)O)s2)cc1 | 5% | ? | 11% | 2% | · | 0%
COc1ccc(SC[C@H](CC(C)C)N2CCN(CCc3ccccc3)CCC2=O)cc1 | -3% | 19µM* | 14% | 0% | · | -12%
CCOC(=O)c1c(C)[nH]c(C)c1S(=O)(=O)N1CCN(c2ccccc2OC)CC1 | · | -9% | · | · | · | ·
CCN(CC(=O)Nc1ccc2c(c1)OCCO2)C(=O)c1ccc(S(=O)(=O)N(C)C)cc1 | -2% | 4% | 3% | -1% | · | 2%
Cc1ccc(C)c(N(CC(=O)NC2CCCC2)C(=O)c2cc3cc4cc(C)ccc4nc3s2)c1 | -6% | 1% | -3% | -3% | 2% | 1%
Cc1ccc(-c2nnc(SCc3ccccc3F)o2)cc1 | 8.2µM* | ? | 0.79µM* | 0.89µM* | 11µM* | ?
CC(C)NS(=O)(=O)c1ccc(NCCCn2ccnc2)c([N+](=O)[O-])c1 | -8% | 0% | 0% | 2% | · | ?
O=C(Nc1ccon1)c1ccc(OC2CCCC2)cc1 | ? | 3µM* | 2.5µM* | 2µM* | 18µM* | ?
Cc1ccc(N/C=C/C(=O)C(C)(C)C)c(O)c1 | 10% | 19µM* | 4% | 17% | 4% | -6%
COc1ccc(-c2cc(C(=O)Nc3c(C)nn(Cc4ccccc4)c3C)no2)cc1 | 0% | -1% | 2% | 0% | -27% | -11%
COc1ccc(CNC(=O)C2CCN(S(=O)(=O)c3c(C)noc3/C=C/c3cccs3)CC2)cc1 | · | 4% | · | · | 0% | ·
CCOC(=O)c1ccc(N/N=C/c2cc(Br)cc([N+](=O)[O-])c2O)cc1 | -13% | 1.2µM* | -3% | 0% | -69% | -1%
O=C(O)c1cccc(NC(=S)NC(=O)c2ccc3ccccc3c2)c1 | ? | 1.3µM* | ? | ? | · | ?
COc1ccc(-c2noc(-c3ccccc3C(=O)NCC3CCCO3)n2)cc1 (stereo not drawn) | -9% | 9.5µM* | 1% | -1% | · | ?
C=C1N(c2cccc(Cl)c2)C(=O)OC1(C)C | 2% | -1% | 0% | -2% | · | 9%
Cc1ccc(C2NC(=O)c3ccccc3N2)s1 (stereo not drawn) | 18µM* | ? | -3% | 11% | 10µM* | ?
COc1ccc(N(C)C(=O)c2cn(C3CCCCC3)c(=O)c3c2c2ccccc2n3C)cc1 | · | -1% | · | · | -20% | ·
SMILES | ELG1 genotox | FLuc counter | NPC1 prom act | Rab9 promoter act | SMN2 splice enh | ELG1 DNA repair
CC1CC(C)CN(C(=O)CCNC(=O)Cn2ccc3ccccc3c2=O)C1 (stereo not drawn) | 2% | 3% | 0% | 5% | · | 4%
O=[N+]([O-])c1ccc(-c2nc(=S)c3c(o2)CCCC3)cc1 | 3% | ? | 30% | 29% | 13% | ?
Cc1ccc(C(=O)O)cc1N=Cc1cc(Br)cc(Br)c1O | 1% | 3% | -5% | -7% | 5% | -6%
COc1ccc(OC)c(NC(=O)c2cc(S(=O)(=O)N3CCCC3)cn2C)c1 | 0% | 4% | 2% | 4% | · | -7%
Cc1ccc(Cl)cc1Nc1nn2c(=O)c3ccc(C(=O)NC(C)c4ccccc4)cc3nc2s1 (stereo not drawn) | · | -4% | · | · | · | ·
COc1ccc(NC(=O)/C(C#N)=C/c2ncc([N+](=O)[O-])n2C)c(OC)c1 | -1% | 2% | -2% | 1% | · | -12%
CCN1CCN(CC(=O)Nc2ccc(S(=O)(=O)N3C(C)CCCC3C)cc2)CC1 (stereo not drawn) | 1% | 2% | 1% | -8% | · | 14%
COc1ccccc1C(=O)Nc1ccc(C(=O)c2ccccc2)cc1 | 4% | 13µM* | -5% | ? | -5% | ?
Cc1ccc2nc(Cl)c(/C=N/Nc3ccc(C(=O)O)cc3)cc2c1 | ? | 0.067µM* | 0.32µM* | 0.45µM* | · | ?
CCC(C)(C)n1nnnc1CN1CCN(C(c2ccccc2)c2ccccc2)CC1 | -13% | -2% | -4% | -1% | -30% | 21µM*
C=CCSc1ncc(-c2ccccc2)cn1 | 15% | 15µM* | 24% | 26% | 11% | ?
COc1ccc(NS(=O)(=O)c2ccc3nc(COc4cccc5ccccc45)[nH]c3c2)cc1 | -10% | 0% | -1% | -1% | -15%[1.84 µM] | 23µM*
CC(=O)Nc1ccc2nc(NC(=O)c3ccc([N+](=O)[O-])s3)sc2c1 | 3% | 5.4µM* | 22% | ? | · | -8%
CC1=NN(C(N)=S)C(=O)C1N=Nc1ccccc1C (stereo not drawn) | 1% | 21µM* | 13% | 4% | ? | ?
O=C(O)C(Cc1c[nH]c2ccccc12)NS(=O)(=O)c1cccc(Cl)c1Cl (stereo not drawn) | 0% | -2% | 1% | -3% | · | ?
O=C(NCc1ccccc1)c1cccc(COc2ccc3c(c2)CCC3)c1 | 0.65µM* | 1.3µM* | 0.35µM* | 0.35µM* | 1.3µM* | ?
CCc1ccccc1NC(=O)Cn1nnc(-c2nc(-c3ccc(C)cc3)no2)c1N | · | 1% | · | · | · | ·
COc1ccc(NC(=O)COc2ccc3c(c2)OCO3)cc1 | -3% | ? | 15% | 11% | · | ?
